# Data reported in PubChem BioAssay (NCI).
# Several values for one entry are separate records, joined by “and”; a condition that tells them apart may be missing. Identical values can stand only once. The panel holds about 83,000 compounds, 20% with a hit somewhere; the sample as a whole holds those more often.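 In brief: 96-well plates, 48 h treatment, single concentration, percent growth endpoint.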 A number with no mark means an inactive call. Activity calls are given as the source filed them. The calls were made as follows: active = growth percent below 10; inactive = the rest.
# What was measured:
# Assay in all cases: NCI-60 one-dose screen, 48 h (100 = growth as untreated, 0 = no growth, -100 = all killed)
# NCI-H23 lung = tested on: NCI-H23 lung
# NCI-H460 lung = tested on: NCI-H460 lung
# A549/ATCC NSCLC = tested on: A549/ATCC NSCLC
# 786-0 renal = tested on: 786-0 renal
# COLO 205 colon = tested on: COLO 205 colon
# NCI-H226 lung = tested on: NCI-H226 lung
# NCI-H322M lung = tested on: NCI-H322M lung
# HOP-62 NSCLC = tested on: HOP-62 NSCLC
# HOP-92 NSCLC = tested on: HOP-92 NSCLC
# NCI-H522 lung = details: 10 µM unless noted
compound,measurement,setting,value
S=c1nc[nH]c2nc[nH]c12,growth,NCI-H23 lung; 50 µM,21.3%
same,growth,NCI-H460 lung; 10 µM,45.3%
same,growth,NCI-H460 lung; 50 µM,26.9%
same,growth,A549/ATCC NSCLC; 50 µM,48.2%
same,growth,786-0 renal; 50 µM,25.9%
same,growth,COLO 205 colon; 50 µM,6.94% (active)
O=c1ccn2c(n1)OC1CC2OC1COC(c1ccccc1)(c1ccccc1)c1ccccc1 (stereo not given),growth,NCI-H23 lung; 100 µM,99.6%
same,growth,NCI-H226 lung; 10 µM,102%
same,growth,NCI-H226 lung; 100 µM,90.5%
same,growth,NCI-H322M lung; 10 µM,106%
same,growth,NCI-H322M lung; 100 µM,49.9%
same,growth,HOP-62 NSCLC; 10 µM,99.6%
same,growth,HOP-62 NSCLC; 100 µM,96.3%
same,growth,NCI-H460 lung; 10 µM,106%
same,growth,NCI-H460 lung; 100 µM,94.5%
same,growth,A549/ATCC NSCLC; 100 µM,83%
same,growth,786-0 renal; 100 µM,86.1%
same,growth,COLO 205 colon; 100 µM,115%
CS/C(=C\c1ccc(C(=O)c2ccc(C)cc2)n1C)S(C)=O (stereo not given),growth,NCI-H23 lung; 100 µM,66.2%
same,growth,NCI-H226 lung; 10 µM,81.3%
same,growth,NCI-H226 lung; 100 µM,72.3%
same,growth,NCI-H322M lung; 10 µM,98%
same,growth,NCI-H322M lung; 100 µM,103%
same,growth,HOP-62 NSCLC; 10 µM,96.8%
same,growth,HOP-62 NSCLC; 100 µM,76.9%
same,growth,HOP-92 NSCLC; 10 µM,71.7%
same,growth,HOP-92 NSCLC; 100 µM,64.6%
same,growth,A549/ATCC NSCLC; 100 µM,65.7%
same,growth,786-0 renal; 100 µM,74.1%
same,growth,COLO 205 colon; 100 µM,93.5%
CCOC(=O)c1csc(N)n1,growth,NCI-H23 lung; 10 µM unless noted,105% and 102%
same,growth,NCI-H226 lung; 10 µM unless noted,102% and 105%
same,growth,NCI-H322M lung; 10 µM unless noted,87.1% and 101%
same,growth,HOP-62 NSCLC; 10 µM unless noted,103% and 96.9%
same,growth,NCI-H460 lung; 10 µM unless noted,105%
same,growth,HOP-92 NSCLC; 10 µM unless noted,96% and 95.7%
same,growth,NCI-H522 lung,88.7%
same,growth,A549/ATCC NSCLC; 10 µM unless noted,81.5% and 93.8%
same,growth,786-0 renal; 10 µM unless noted,101% and 100%
same,growth,COLO 205 colon; 10 µM unless noted,129% and 108%
CC1OS(=O)OC1C (stereo not given),growth,NCI-H23 lung; 10 µM unless noted,101% and 95.8%
same,growth,NCI-H226 lung; 10 µM unless noted,103% and 101%
same,growth,NCI-H322M lung; 10 µM unless noted,108% and 94%
same,growth,HOP-62 NSCLC; 10 µM unless noted,101% and 105%
same,growth,NCI-H460 lung; 10 µM unless noted,104% and 102%
same,growth,HOP-92 NSCLC; 10 µM unless noted,114% and 96.3%
same,growth,NCI-H522 lung,68.9% and 94.9%
same,growth,A549/ATCC NSCLC; 10 µM unless noted,97.9% and 104%
same,growth,786-0 renal; 10 µM unless noted,103% and 105%
same,growth,COLO 205 colon; 10 µM unless noted,112% and 102%
O=[N+]([O-])c1ccc(NC(c2ccccc2)c2ccc3cccnc3c2O)cc1 (stereo not given),growth,NCI-H23 lung; 10 µM unless noted,32%
same,growth,NCI-H226 lung; 10 µM unless noted,16.6%
same,growth,NCI-H322M lung; 10 µM unless noted,29.8%
same,growth,HOP-62 NSCLC; 10 µM unless noted,26.5%
same,growth,NCI-H460 lung; 10 µM unless noted,-16% (active)
same,growth,HOP-92 NSCLC; 10 µM unless noted,62.5%
same,growth,NCI-H522 lung,17.9%
same,growth,A549/ATCC NSCLC; 10 µM unless noted,13.8%
same,growth,786-0 renal; 10 µM unless noted,18.3%
same,growth,COLO 205 colon; 10 µM unless noted,30.3%
O=C(N=C1C(=O)C2(CCCCC2)C2(N=C(c3ccccc3)OC2=O)C12CCCCC2)c1ccccc1 (stereo not given),growth,NCI-H23 lung; 10 µM unless noted,66.9%
same,growth,NCI-H226 lung; 10 µM unless noted,70.2%
same,growth,NCI-H322M lung; 10 µM unless noted,96%
same,growth,HOP-62 NSCLC; 10 µM unless noted,96.8%
same,growth,NCI-H460 lung; 10 µM unless noted,69.5%
same,growth,HOP-92 NSCLC; 10 µM unless noted,41.7%
same,growth,NCI-H522 lung,37.9%
same,growth,A549/ATCC NSCLC; 10 µM unless noted,5.7% (active)
same,growth,786-0 renal; 10 µM unless noted,77.7%
same,growth,COLO 205 colon; 10 µM unless noted,94%
Cc1ccc(N)cc1S(=O)(=O)O,growth,NCI-H23 lung; 10 µM unless noted,109% and 107%
same,growth,NCI-H226 lung; 10 µM unless noted,109%
same,growth,NCI-H322M lung; 10 µM unless noted,125% and 113%
same,growth,HOP-62 NSCLC; 10 µM unless noted,104% and 112%
same,growth,NCI-H460 lung; 10 µM unless noted,109% and 107%
same,growth,HOP-92 NSCLC; 10 µM unless noted,93.1%
same,growth,NCI-H522 lung,127%
same,growth,A549/ATCC NSCLC; 10 µM unless noted,108% and 102%
same,growth,786-0 renal; 10 µM unless noted,107% and 98.5%
same,growth,COLO 205 colon; 10 µM unless noted,109% and 111%
CCN(CC)CCO/N=C1\CC(c2ccc(OC)c(OC)c2)Oc2ccccc21 (stereo not given),growth,NCI-H23 lung; 10 µM unless noted,96.2%
same,growth,NCI-H226 lung; 10 µM unless noted,84.7%
same,growth,NCI-H322M lung; 10 µM unless noted,94.8%
same,growth,HOP-62 NSCLC; 10 µM unless noted,104%
same,growth,NCI-H460 lung; 10 µM unless noted,104%
same,growth,HOP-92 NSCLC; 10 µM unless noted,79.6%
same,growth,NCI-H522 lung,88.2%
same,growth,A549/ATCC NSCLC; 10 µM unless noted,97%
same,growth,786-0 renal; 10 µM unless noted,81.1%
same,growth,COLO 205 colon; 10 µM unless noted,97.5%
Nc1ccc(Cl)c(S(=O)(=O)O)c1,growth,NCI-H23 lung; 10 µM unless noted,97%
same,growth,NCI-H226 lung; 10 µM unless noted,97.1%
same,growth,NCI-H322M lung; 10 µM unless noted,89.2%
same,growth,HOP-62 NSCLC; 10 µM unless noted,100%
same,growth,NCI-H460 lung; 10 µM unless noted,105%
same,growth,HOP-92 NSCLC; 10 µM unless noted,106%
same,growth,NCI-H522 lung,99.1%
same,growth,A549/ATCC NSCLC; 10 µM unless noted,106%
same,growth,786-0 renal; 10 µM unless noted,104%
same,growth,COLO 205 colon; 10 µM unless noted,111%
